Data on 39 molecules can be found in PubChem BioAssay.

Each structure is given as a SMILES string. A number with no mark means an inactive call.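 Rule for the calls: active = viability increase at or above a cutoff of the median across tested compounds plus 3 SD (cut at about 8.5% in these data, passing the limit was not always enough); inconclusive = some gains above the cutoff, reason not given; inactive = the rest.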

This assay can be described thus: doxorubicin toxicity protection in MRP-1 cells – H69AR cells, CellTiter-Glo, duplicate, MRP-1 activator project, pilot screen (AID 807).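 Note: compound pretreatment 18-22 h then 72 h combined with doxorubicin; 0% = doxorubicin alone and 100% = vehicle without doxorubicin.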 The note with it: H69AR viability with doxorubicin, CellTiter-Glo luminescence; at 10 µM; hits give high values. A general note: Cellular ATP, detected with luciferase, serves as a proxy for viable cell number.
As for `Cc1c(/C=N/n2cnnc2)c2ccccc2n1C`, the viability increase was -1.49%.
The result for `Cn1c(C(=O)N2CCC(C(=O)N3CCOCC3)CC2)cc2sccc21` reads 1.85%; that for `CCN1CCN(CC(=O)Nc2cccc(C)c2C)C(=O)C1=O`, -0.73%.
Regarding `CCOC(=O)N1CCN(CC(=O)Nc2cc3c(cc2C(C)=O)OCO3)CC1`, the viability increase was -3.17%.
Then `Cc1c(C#N)c2ncn(Cc3ccccc3)c(=O)c2n1-c1ccccc1`, with -3.74%; and `C=C(C)Cn1c(C2CC(=O)N(Cc3ccccc3)C2)nc2ccccc21` (centres undefined), with -1.95%; and `COc1ccc(OC)c(NC(=O)COC(=O)c2ccc(S(=O)(=O)N3CCOCC3)cc2)c1`, with -1.17%.
Then `OC(COc1cccc2ccccc12)CN1CCN(c2ccccn2)CC1` (centres undefined), with -2.34%; and `Cc1nnc(SCC(=O)NC(C)c2ccccc2)[nH]c1=O` (centres undefined), with -1.16%.
Then `CCOC(=O)c1sc(N)nc1-c1ccccc1`, with -2.29%.
For the molecule `CCP(=O)(c1ccccc1)C(C)(C)O` (centres undefined), the viability increase was -2.44%.
Consider `Cc1nn(C)c(C)c1NS(=O)(=O)c1ccccc1`, for which the viability increase is -0.34%.
The result for `CC(C)c1nnc(NC(=O)c2ccc(S(=O)(=O)N3CCOCC3)cc2)s1` reads -1%; that for `CCCSC1=N/C(=C\c2ccsc2)C(=O)S1`, -0.76%; that for `c1ccc2c(c1)CCCN2c1nc2ccccc2n2cnnc12`, -6.44%.
The result for `Cn1c(C(=O)NCCN2CCc3ccccc3C2)cc2c(=O)n(C)c3ccccc3c21` reads -4.36%; that for `O=C(NCc1cccnc1)c1ccc(CS(=O)(=O)c2ccc(Br)cc2)o1`, -1.28%.
The result for `COc1ccccc1N1CCN(C(=O)CCCC2=NS(=O)(=O)c3ccccc3N2)CC1` reads -4.95%; that for `COc1ccc(-c2nc(C#N)c(NCCN(C)C)o2)cc1`, -0.95%; that for `O=C(Nc1cccc(OC(F)(F)F)c1)c1ccc(Br)o1`, 1.31%.
Consider `Cc1sc2nc(SCC(=O)OC(C)C)n(C)c(=O)c2c1C`, for which the viability increase is -1.84%.
The result for `CNC(=O)CN1C(=O)CSc2nc(C)cc(C)c21` reads 0.88%.
On to `CCSc1nnc(Cn2c(=O)sc3ccccc32)n1-c1ccc(OC)cc1`, for which the viability increase is -1.8%.
In the case of `CCOc1ccccc1NC(=O)CSc1nc2c(c(=O)n1C)SC(C)C2` (centres undefined), the viability increase is -2.89%.
Consider `CCC(C)NC(=O)CCS(=O)(=O)c1ccc2c(c1)n(C)c(=O)c(=O)n2C` (centres undefined), for which the viability increase was -0.01%.
On to `COc1ccc(-n2ncc3c(N(C)C4CCCCC4)ncnc32)cc1`, for which the viability increase was -3.73%.
Then `CCOC(=O)CCc1c(C)n(CC)c2ncnn2c1=O`, with -0.77%.
For the molecule `Cc1ccc(S(=O)(=O)N2CCN(Cc3ccccc3C(F)(F)F)CC2)cc1`, the viability increase is -1.45%.
Turning to `Cc1nc(N2CCN(C(=O)c3ccco3)CC2)c2c3c(sc2n1)CCC3`, the viability increase is -1.12%.
The result for `CCOC(=O)c1nnn(-c2nonc2N)c1CN(C)Cc1ccccc1` reads -4.12%; that for `O=C(CN1CCOc2ccccc21)NCc1ccc(F)cc1`, -5.89%; that for `NC(=O)CCc1c[nH]c2ccccc12`, -3.35%.
As to `CC1CC(C)(C)Nc2ccc(OC(=O)c3ccco3)cc21` (centres undefined), the viability increase is -7.85%.
With `Cc1cc(NC(=O)CN2CCCCC2C)nc2c1c(=O)oc1ccccc12` (centres undefined), the viability increase was -0.4%.
Regarding `Cc1cc(NC(=O)C2CC(c3ccc(F)cc3)=NO2)n(-c2ccccc2)n1` (centres undefined), the viability increase was 0.96%.
The result for `O=C(Nc1ncc(Br)s1)C(Cc1ccccc1)n1cccc1` (centres undefined) reads -6.2%; that for `COC(=O)C1CCN(C(=O)c2ccc(Cl)c(S(=O)(=O)NCc3cccnc3)c2)CC1`, 0.87%.
`CCOC(=O)c1ccc(NC2c3ccccc3C(=O)N2c2cccnc2)cc1` (centres undefined): the viability increase was -3.72%.
On to `C=CCOC(=O)C1=C(C)NC(=O)NC1c1ccc(OC(=O)c2ccco2)c(OC)c1` (centres undefined), for which the viability increase was -0.16%.
